Reference: PubChem BioAssay AID504848 (National Center for Advancing Translational Sciences (NCATS), 2011)
The campaign covered roughly 2,300 compounds. About 1,400 (61%) were called active. About 29% were inconclusive and are not listed. So high a share suggests a set chosen from earlier hits. The list shows a part of the results. A number with no mark means an inactive call. Calls come from the whole dose curve; as a rule, active = well fitted inhibition curve with a large enough effect; inconclusive = small, poorly fitted or top-dose-only effect, or effect the other way; inactive = no such curve, though single readings can be large or run the other way.

assay: Confirmation screen for delayed death inhibitors of the malarial parasite plastid, 96 hour incubation; note: nearly all actives have a fitted effect of over 60% in size; conditions: P. falciparum luciferase growth in erythrocytes; series mostly up to 28.7 µM; activity change, negative = inhibition: at the top concentration
How it was run: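 Erythrocytes infected with luciferase-expressing P. falciparum (2% hematocrit, 0.1% parasitemia final) in RPMI 1640 with 0.5% Albumax, exposed to compounds 96 h at 37 C, 5% CO2. Growth inhibition read as decreased luciferase luminescence.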
% is set by controls: 0 for no effect and ±100 for the full control effect; potency is the fitted concentration of half-maximal effect.

Structure (SMILES) | Potency | activity change, negative = inhibition
CSc1ncccc1C(=O)NC1CC(C)(C)Cc2c1cnn2-c1ccccc1C (centres undefined) | 11.2 µM (active) | 
O=[N+]([O-])c1cccc(/C=C/c2nc[nH]c2[N+](=O)[O-])c1 | 3.98 µM (active) | 
Cc1cccc(-n2ncc3c2CCCC3NC(=O)C2=CC(=O)CC(C)(C)O2)c1C (centres undefined) | 12.6 µM (active) | 
COc1ccc(-c2nc3c(c(=O)c4ccccc4n3C)c(=O)n2Cc2ccccc2)cc1 | 7.08 µM (active) | 
CO[C@H]1[C@H](O[C@H]2O[C@@H](C)[C@@H](O[C@@H]3C[C@](C)(O)[C@H](O)[C@H](C)O3)[C@@H](N(C)C)[C@@H]2O)[C@@H](CC=O)C[C@@H](C)[C@@H](O[C@H]2CC[C@H](N(C)C)[C@H](C)O2)/C=C\C=C/C[C@@H](C)OC(=O)C[C@H]1O | 2.51 µM (active) | 
O=C(Nc1ccc(S(=O)(=O)N2CCOCC2)cc1)c1ccc([N+](=O)[O-])o1 | 3.55 µM (active) | 
CCn1c2ccccc2c2c3ncc4cccn4c3ccc21 | 14.1 µM (active) | 
Cc1nn(CCC(=O)NCc2ccc(N(C)C)cc2)c(=O)c2nn(-c3ccccc3)c(C)c12 | 8.91 µM (active) | 
COc1ccc(C(=O)NCC(=O)N/N=C/c2ccc([N+](=O)[O-])s2)cc1OC | 6.31 µM (active) | 
COc1ccc(N2CCN(C3CCCN(Cc4ccc(F)cc4)C3)CC2)cc1 (centres undefined) | 14.1 µM (active) | 
CC(C)(C)n1nnnc1C(c1ccc2ncccc2c1)N1CCSCC1 (centres undefined) | 11.2 µM (active) | 
C=CCN=c1scc(-c2ccc(F)cc2)n1/N=C/c1ccccn1 | 3.98 µM (active) | 
O=C(C[C@H]1C(=O)N(Cc2ccccc2)C[C@@H]1Cc1ccccc1)Nc1ccccc1 | 11.2 µM (active) | 
CCC1CCCCN1CCCNC(=O)Cn1c(=O)c2cccn2c2cccnc21 (centres undefined) |  | -16.3%
S=c1[nH]nc(-c2ccccc2)n1/N=C/c1ccc(-c2ccccc2Cl)o1 |  | -28.5%
O=C(NC1CCCC1)C(c1ccncc1)N(Cc1ccco1)C(=O)c1ccc(-c2ccccc2)[nH]1 (centres undefined) | 7.94 µM (active) | 
CCOC(=O)c1c(C)c(-c2ccccc2)n(CC(=O)NCCCN(CC)CC)c1C | 11.2 µM (active) | 
CCC(=O)Nc1cccc(C(=O)/C=C/c2cc(Br)ccc2OC)c1 | 7.94 µM (active) | 
COc1ccc(NC(=O)CCCn2nc(C)c3c(C)n(-c4ccccc4)nc3c2=O)cc1 | 11.2 µM (active) | 
COc1cc(CN2CCN(Cc3c[nH]c4ccccc34)CC2CCO)cc(OC)c1 (centres undefined) | 12.6 µM (active) | 
COc1cc2c(cc1NC(=O)c1ccc(C(C)(C)C)cc1)CCCC2 | 12.6 µM (active) | 
O=C(CSc1nnc(COc2ccccc2)n1-c1ccccc1)c1cccs1 | 11.2 µM (active) | 
CN(CCOc1ccccc1)C(=O)C1CCC(=O)N(CCN2CCOCC2)C1 (centres undefined) |  | 4.57%
Cc1ccc(-n2nnnc2Sc2nc([N+](=O)[O-])nn2C)cc1C | 3.16 µM (active) | 
CC(=O)NC1=C(Nc2ccc(N(C)C)cc2)C(=O)c2ccccc2C1=O | 6.31 µM (active) | 
CCOc1ccc2c(c1)sc(N)[n+]2Cc1cc(C)cc2cccnc12 | 3.98 µM (active) | 
CC[C@@H](C(=O)[C@@H](C)[C@@H](O)[C@H](C)CCc1ccc(C)c(O)c1C(=O)O)[C@H]1O[C@](CC)([C@H]2CC[C@](O)(CC)[C@H](C)O2)C[C@@H]1C | 0.631 µM (active) | 

Structure (SMILES) | Potency | activity change, negative = inhibition
CCC1CN(C(=O)N2CCC(C(=O)NCc3cccc(OC)c3OC)CC2)c2cc(C)ccc2O1 (centres undefined) | 11.2 µM (active) | 
CNC(=S)N(CCc1c(C)[nH]c2ccc(Cl)cc12)Cc1cccnc1 | 12.6 µM (active) | 
COc1cc(/C=C(/C(=O)c2cccs2)c2nc3ccccc3[nH]2)ccc1O | 3.98 µM (active) | 
COc1ccc(NS(=O)(=O)c2ccc(N3CCOCC3)c(NC(=O)c3ccc(OC)cc3)c2)cc1 | 11.2 µM (active) | 
O=C(/C=C/Sc1ccccc1)c1ccccc1 | 11.2 µM (active) | 
Cn1c(=O)[nH]c(=O)c2c1nc(SCCN1CCCCC1)n2CCCc1ccccc1 | 5.01 µM (active) | 
CCC(=O)N1CCN(c2ccc(NC(=O)c3ccc([N+](=O)[O-])o3)cc2Cl)CC1 | 7.94 µM (active) | 
CC(C)(C)OC(=O)[C@H](Cc1ccccc1)NC(=O)c1nc[nH]c1C(=O)N1CCN(C(=O)OC(C)(C)C)CC1 | 12.6 µM (active) | 
Cc1cc(C)n2nc(C(=O)N/N=C/c3c4ccccc4cc4ccccc34)nc2n1 | 4.47 µM (active) | 
Cc1ccc(C)c(-c2cc(C(=O)Nc3nccs3)c3ccccc3n2)c1 | 1.12 µM (active) | 
Cc1nn(C(C)C(=O)Nc2ccccc2Cl)c(=O)c2nn(-c3ccccc3)c(C)c12 (centres undefined) | 10 µM (active) | 
CC[C@H]1OC(=O)[C@H](C)[C@@H](O[C@H]2C[C@@](C)(OC)[C@@H](O)[C@H](C)O2)C(C)[C@@H](O[C@@H]2O[C@H](C)C[C@H](N(C)C)[C@@H]2O)[C@](C)(OC)C[C@@H](C)C(=O)[C@H](C)[C@@H](O)[C@]1(C)O (some centres undefined) | 2.82 µM (active) | 
CC(=O)Oc1ccc(-c2csc(Nc3cccnc3)n2)cc1 |  | 3.42%
Cn1c(CCN2CCCCC2)nc2cc([N+](=O)[O-])ccc21 |  | -17.4%
O=C(CN1CCCCC1)N/N=C/c1ccc(Cl)cc1 |  | 6.26%
COc1ccc(Cc2nc3ccc(C(=O)NCCc4ccccn4)cc3o2)cc1OC | 11.2 µM (active) | 
CN(Cc1cccc(Cl)c1Cl)C(=O)c1ccc(NC(=O)CC#N)cc1 | 4.47 µM (active) | 
COc1ccc(NC2=C(NC(C)=O)C(=O)c3ccccc3C2=O)cc1 | 3.16 µM (active) | 
COc1ccc(CC(=O)NCC2CCCN(Cc3ccc(F)c(OC)c3)C2)cc1 (centres undefined) | 7.08 µM (active) | 
CCOC(=O)c1c(-c2ccc(C)cc2C)csc1NC(=O)CSc1nnnn1C | 3.98 µM (active) | 
CCn1c(=O)n(CC)c2cc(N3CCCC3)c(NC(=O)c3ccc(C)cc3)cc21 | 7.08 µM (active) | 
Cc1ccc(-n2nc3c(=O)n(CCCC(=O)NCc4ccco4)nc(C)c3c2C)cc1 | 2.24 µM (active) | 
O=S(=O)(c1cnc[nH]1)N1CCN(C(c2ccc(F)cc2)c2ccc(F)cc2)CC1 | 11.2 µM (active) | 
COc1ccc(/C=C/C(=O)c2ccc(NS(=O)(=O)c3ccc(C)cc3)cc2)cc1O | 7.08 µM (active) | 
CCOc1ccccc1NC(=O)COc1coc(CN2CCc3ccccc3C2)cc1=O | 11.2 µM (active) | 
COc1ccc(/C=N/NC(=O)c2cc(-c3ccccc3)nc3ccccc23)cc1O |  | -16.7%
Cn1c(=O)[nH]c(=O)c2c1nc(NCc1ccccc1)n2Cc1ccc(F)cc1 | 3.55 µM (active) | 
